# Experimental data taken from the supplement of paper PMC8975748.
# Where a name gives a salt, the structure may show the parent alone. ± gives the standard deviation of the averaged measurements.
# Test system: Saccharomyces cerevisiae BY4741 SeMeCo community
# Assay: mean cell size (pixel area) (pixels); higher = larger cells
# Conditions: 10 µM; 24 h; SM minimal medium
# Outline: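 A four-plasmid fluorescent Saccharomyces cerevisiae BY4741 community was tested; each plasmid complements one auxotrophy and carries a fluorescent marker. An overnight preculture at OD600 = 1.0 was diluted to OD600 = 0.3, and 70 µl was added to 384-well plates acoustically predosed with drug (final 10 µM) in SM medium for 24 h. Cells were fixed with paraformaldehyde and imaged by automated confocal microscopy, with analysis in Harmony. Mean cell pixel area per well is averaged over 3 replicates. Same SeMeCo high-content imaging drug screen: Selleck FDA-approved drugs at 10 µM, 24 h in SM medium, 384-well plates, 3 replicates.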
row,Structure (SMILES),mean cell size
1,N[C@@H]1C[C@H]1c1ccccc1 [Tranylcypromine (2-PCPA) HCl],12.3 ± 0.32
2,Oc1cc(Cl)ccc1Oc1ccc(Cl)cc1Cl [Triclosan],12.5 ± 0.31
3,O=C(O[C@H]1C[C@H]2CC[C@@H](C1)[N+]21CCCC1)C(O)(c1ccccc1)c1ccccc1 [Trospium chloride],12.5 ± 0.18
4,Nc1nc(N)nc(NC2CC2)n1 [Cyromazine],12.46 ± 0.1
5,CC(=O)O[C@H]1C[C@@H]2CC[C@@H]3[C@H](CC[C@@]4(C)[C@H]3C[C@H]([N+]3(C)CCCCC3)[C@@H]4OC(C)=O)[C@@]2(C)C[C@@H]1[N+]1(C)CCCCC1 [Pancuronium dibromide],12.5 ± 0.19
6,CC[N+](C)(CC)CCOC(=O)C(O)(c1ccccc1)c1ccccc1 [Methylbenactyzine Bromide],12.6 ± 0.34
7,Cc1cc(C(C#N)c2ccc(Cl)cc2)c(Cl)cc1NC(=O)c1cc(I)cc(I)c1O (stereo not given) [Closantel],12.3 ± 0.27
8,CCOC(=O)Nc1ccc(NCc2ccc(F)cc2)cc1N [Retigabine 2HCl],12.5 ± 0.25
9,CN(C)C(=O)Oc1ccc[n+](C)c1 [Pyridostigmine Bromide],12.54 ± 0.1
10,CN[C@@H]1[C@@H](O)[C@@H](O[C@@H]2[C@@H](O)[C@H](O[C@H]3O[C@H]([C@@H](C)O)[C@@H](O)[C@H](O)[C@H]3N)[C@@H](N)C[C@H]2N)OC[C@]1(C)O [Geneticin (G418 Sulfate)],11.99 ± 0.045
11,C=CC[C@]1(O)CC[C@H]2[C@@H]3CCC4=CC(=O)CCC4=C3C=C[C@@]21C [Altrenogest],12.58 ± 0.1
12,CC(C)=CCOc1c2occc2cc2ccc(=O)oc12 [Imperatorin],12.6 ± 0.14
13,C=C[C@H]1CN2CC[C@H]1C[C@H]2[C@H](O)c1ccnc2ccccc12 [Cinchonidine],12.47 ± 0.048
14,CC[C@@H](C(N)=O)N1CCCC1=O [Levetiracetam],12.5 ± 0.14
15,Oc1cccc2cccnc12 [8-Hydroxyquinoline],12.61 ± 0.039
16,"NCC(O)c1ccc(O)cc1 (racemic) [(+,-)-Octopamine HCl]",12.3 ± 0.14
17,CC(=O)c1c(O)cc(C)oc1=O [Sodium dehydroacetate],12.3 ± 0.038
18,C[C@H]1O[C@H](O[C@H]2[C@H](O)[C@@H](O)[C@@H](O)[C@H](O)[C@@H]2O)[C@@H](N)C[C@@H]1NC(=N)C(=O)O [Kasugamycin hydrochloride],12.1 ± 0.21
19,C[CH2][Hg][S]c1ccccc1C(=O)[O-].[Na+] [Thimerosal],12.3 ± 0.52
20,Cc1cc(C(C#N)c2ccc(Cl)cc2)c(Cl)cc1NC(=O)c1cc(I)cc(I)c1O (stereo not given) [Closantel Sodium],12.2 ± 0.24

row,Structure (SMILES),mean cell size
1,C[N+](C)(C)CCCCCCCCCC[N+](C)(C)C [Decamethonium Bromide],12.47 ± 0.097
2,CC[C@H]1[C@@H]2C[C@H]3[C@@H]4N(C)c5ccccc5[C@]45C[C@@H]([C@@H]2[C@H]5O)N3[C@@H]1O [Ajmaline],12.1 ± 0.16
3,CCOC(=O)Nc1ccc(NCc2ccc(F)cc2)cc1N [Retigabine],12.58 ± 0.12
4,NCCc1c[nH]c2ccc(O)cc12 [Serotonin HCl],12.2 ± 0.41
5,COc1ccc2[nH]cc(CCN)c2c1 [5-Methoxytryptamine],12.18 ± 0.062
6,O=c1[nH]c2ccccc2n1CCCN1CCC(n2c(=O)[nH]c3cc(Cl)ccc32)CC1 [Domperidone],12.6 ± 0.23
7,CCN1C[C@]2(OC(=O)c3ccccc3NC(C)=O)CC[C@H](OC)[C@@]34[C@@H]2C[C@@H]([C@@H]13)[C@@]1(O)C[C@H](OC)[C@H]2C[C@@H]4[C@]1(O)[C@H]2OC [Lappaconitine],12.4 ± 0.3
8,CN(C)C(=O)Oc1cccc([N+](C)(C)C)c1 [Neostigmine Bromide],11.8 ± 0.15
9,CN1[C@@H]2CC[C@H]1C[C@@H](OC(=O)[C@H](CO)c1ccccc1)C2 [Hyoscyamine],12.27 ± 0.064
10,CCN(CC)CCOC(=O)C(O)(c1ccccc1)c1ccccc1 [Benactyzine hydrochloride],12.4 ± 0.051
11,C#C[C@]1(O)C=C[C@H]2[C@@H]3CCC4=CC(=O)CC[C@@H]4[C@H]3CC[C@@]21CC [Gestodene],12.5 ± 0.17
12,COc1ccc(C(CN(C)C)C2(O)CCCCC2)cc1 (stereo not given) [Venlafaxine],12.1 ± 0.091
13,COc1ccc(C(CN(C)C)C2(O)CCCCC2)cc1 (stereo not given) [Venlafaxine HCl],12.3 ± 0.27
14,O=[N+]([O-])C(Br)(CO)CO [Bronopol],12.2 ± 0.43
15,COC(=O)C1=CCCN(C)C1 [Arecoline HBr],12.4 ± 0.29
16,C[C@@H]1O[C@@H](O[C@H]2C[C@@H](O)[C@]3(CO)[C@H]4[C@H](O)C[C@]5(C)[C@@H](C6=CC(=O)OC6)CC[C@]5(O)[C@@H]4CC[C@]3(O)C2)[C@H](O)[C@H](O)[C@H]1O [Ouabain],12.3 ± 0.32
17,CC[C@@]1(O)C(=O)OCc2c1cc1n(c2=O)Cc2cc3ccccc3nc2-1 [Camptothecin],12.3 ± 0.14
18,Cc1cc(O)ccc1Cl [Chlorocresol],12.6 ± 0.13
19,CN1[C@@H]2C[C@@H](OC(=O)[C@H](CO)c3ccccc3)C[C@H]1[C@@H]1O[C@@H]12 [Scopolamine HBr],12.5 ± 0.14
20,COc1cc2c(cc1OC)C1CC(=O)C(CC(C)C)CN1CC2 (stereo not given) [Tetrabenazine (Xenazine)],12.62 ± 0.049
